Compound activity from PubChem BioAssay.
PLCg1 inh = PLC-gamma1 enzyme inhibitors, primary screen, biochemical, fluorescence, purified enzyme; 1-phosphatidylinositol 4,5-bisphosphate phosphodiesterase gamma-1 (Homo sapiens), P19174; fluorogenic substrate; inhibition, % at 12.2 µM; 370,000 compounds, 0.84% hits; AID 720700, 2013; in the data active = inhibition above about 9.5%
HIF act = HIF pathway transcriptional activators, primary screen, cell-based, U2OS HRE-luciferase, luminescence. U2OS HRE-luciferase reporter; normalized: DMSO 0%, desferrioxamine 100%. activation, % at 7.5 µM (by protocol). 300,000 compounds, 0.32% hits;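 active = mean activation of at least 10% of the iron chelator positive control signal, with at least half of replicates also reaching 10%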
PLCb3 inh = human PLC-beta3 inhibitors, primary screen, biochemical, fluorescence; inhibition, % at 12.2 µM; Purified PLC-beta3, fluorogenic substrate; 370,000 compounds, 0.18% hits; in the data active = inhibition above about 11%;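 note: 0% = median of compound wells on plate and 100% = full blocker control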
sPLA2-III inh = human group III sPLA2 inhibitors, primary screen, biochemical, QFRET, BODIPY PC-A2 liposome substrate | AID 743126, 2013 | inhibition, % at 12.2 µM | 370,000 compounds, 0.56% hits | QFRET BODIPY PC-A2 liposome hydrolysis, fluorescence | Group 3 secretory phospholipase A2 (Homo sapiens), Q9NZ20;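 active = inhibition above mean plus 3 SD of compounds lying within the high and low control bounds, cut at about 19% in these data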;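 note: 0% = median of test compound wells and 100% = no enzyme DMSO wells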
Target sequence (Q9NZ20 whole entry, looked up): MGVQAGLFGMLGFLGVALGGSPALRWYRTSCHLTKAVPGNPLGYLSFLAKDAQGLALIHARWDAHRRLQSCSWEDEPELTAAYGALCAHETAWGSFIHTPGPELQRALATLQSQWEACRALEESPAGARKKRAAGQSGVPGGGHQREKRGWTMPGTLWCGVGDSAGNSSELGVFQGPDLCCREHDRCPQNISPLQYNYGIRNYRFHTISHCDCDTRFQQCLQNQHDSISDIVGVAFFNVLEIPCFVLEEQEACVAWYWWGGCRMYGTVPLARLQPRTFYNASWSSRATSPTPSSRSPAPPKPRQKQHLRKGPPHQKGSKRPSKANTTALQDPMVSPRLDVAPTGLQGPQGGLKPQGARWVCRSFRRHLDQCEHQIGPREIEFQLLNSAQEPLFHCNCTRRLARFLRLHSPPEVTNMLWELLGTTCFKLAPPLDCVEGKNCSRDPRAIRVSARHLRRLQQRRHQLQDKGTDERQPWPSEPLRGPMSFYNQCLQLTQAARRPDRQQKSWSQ
CR mimetic SO = reduction of superoxide in aged yeast, primary screen, HTS; superoxide response (% of plate mean), % at 10 µM; S. cerevisiae aged cells, superoxide DHE fluorescence; hits give low values; 330,000 compounds, 0.18% hits;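 active = superoxide response under a set limit, about three screen SD below normal, cut at about 65% in these data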;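 note: yeast aged for seven days with compound at 30 °C before DHE staining; 100% = average MFI of all compound-treated wells on the plate with controls excluded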
AHR activator = AHR activators, primary screen, cell-based, luminescence, luciferase reporter, human. Aryl hydrocarbon receptor (Homo sapiens), P35869. AHR-responsive luciferase reporter cells. activation, % at 5 µM. 320,000 compounds, 2.5% hits. AID 2796, 2010; in the data active = activation above about 47%;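 note: 0% = vehicle wells and 100% = reference agonist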
* marks the source's active call; other numbers are inactive results; i = inactive; ? = inconclusive; . = not tested or not shown. An excerpt weighted towards active compounds, which were near 3.9% of everything screened.

SMILES	PLCg1 inh	HIF act	PLCb3 inh	sPLA2-III inh	CR mimetic SO	AHR activator
CC(C)=NOC(=O)c1c(C)noc1-c1snnc1C	-1	60*	-2	1	100	0
COc1ccc(N2C(=O)CC(NCc3cccs3)C2=O)cc1 (configuration not stated)	11*	0	5	7	96	2
O=C(NNC1=Nc2ccccc2SC1)c1ccc(F)cc1	-2	0	-8	7	99	74*
Cc1cc(C)n(-c2nc(Nc3ccccc3)nc(-n3nc(C)cc3C)n2)n1	2	0	-2	11	134	6
CCOC(=O)c1c(NC(=O)Cn2nnc3ccccc32)sc2c1CCC(C)C2 (configuration not stated)	7	0	1	-6	98	63*
Cc1nc(-c2ccncc2)sc1C(=O)Nc1ccc(Cl)cc1	-2	0	1	0	91	65*
Cn1c2ccccc2c(=O)c2cc(C#Cc3ccc(N)cc3)ccc21	-222	1	-366	3	108	9
COc1cccc(N(C)C(=O)[C@@H](C)[C@@H](O)c2ccc(Cl)cc2)c1	-1	.	2	0	.	.
O=C1CCCN2N=C(SCC(=O)Nc3nccs3)SC2=N1	-1	0	4	1	109	1
S=c1[nH]cnc2scc(-c3ccc(Cl)cc3)c12	-1	0	-5	0	118	-1
O=C(NC1CCCCN(Cc2cccc(C(F)(F)F)c2)C1=O)c1ccc(F)cc1 (configuration not stated)	0	.	-3	-2	.	.
Cc1ccc(-c2nc(N/N=C/c3cccnc3)c3ccccc3n2)cc1	-3	2	-7	-10	98	62*
C=CCc1cc(C)cc(C)c1OCCn1cncn1	-2	1	3	2	95	59*
O=c1[nH]c(=S)[nH]c2c1C(c1ccc(Br)cc1)c1c([nH]c(=S)[nH]c1=O)O2	24*	1	-4	-26	100	2
Brc1ccc(-c2cn3c(n2)CCc2ccc4cccnc4c2-3)cc1	-53	0	-69	2	93	47*
COc1ccccc1CNC(=O)N(CCc1c(C)[nH]c2ccccc12)Cc1cccs1	0	.	-5	-39	.	.
O=C(CSc1ccsc1[N+](=O)[O-])NCCc1ccc(Cl)cc1	0	0	-5	3	113	9
Cc1c(C(=O)N2CCCCC2)oc2ccccc12	-3	.	1	-5	98	5
COCCCNC(=O)c1ccc(S(=O)(=O)c2ccc(Cl)cc2)c(NC(C)=O)c1	0	0	-5	1	99	1
Cc1cccc(C)c1Nc1nnc(SCc2nc3ccccc3c(=O)[nH]2)s1	-4	0	-9	-17	99	69*
CC(Oc1cccnc1[N+](=O)[O-])C(=O)Nc1ccc(Cl)cn1 (configuration not stated)	2	.	-3	0	100	56*
CN(C)c1cccc(/C=C2\CC3(OC(=O)c4ccco4)CCCN2C3)c1 (configuration not stated)	0	.	-2	8	.	.
O=C(NCCCN1CCN(c2ccccc2F)CC1)Nc1ccccc1[N+](=O)[O-]	3	252*	-3	-9	120	5
CC(=O)Nc1nc(C)c(-c2csc(Nc3cccc(C(C)=O)c3)n2)s1	-6	0	-16	3	103	57*
O=C(N/N=C/c1ccc2cccc(OCc3ccccc3)c2n1)c1ccc(Br)cc1	-378	1	i	-2	97	69*
SMILES	PLCg1 inh	HIF act	PLCb3 inh	sPLA2-III inh	CR mimetic SO	AHR activator
O=[N+]([O-])c1ccc(O)c(/C=N/Nc2nc3ccccc3[nH]2)c1	0	-2	4	-6	99	57*
COc1cccc2[nH]c3c(N4CCN(Cc5ccc6c(c5)OCO6)CC4)ncnc3c12	-142	1	-194	1	105	73*
COC(=O)[C@]12C[C@H](CC(=O)NCc3cccc4ccccc34)C(=O)N(Cc3ccccc3)C1=C[C@H](COCc1ccccc1)O[C@@H]2C	1	.	0	-13	.	.
COc1cccc(N2CCN(S(=O)(=O)c3c(C)[nH]c(C)c3C(=O)N3CCCC3)CC2)c1	0	0	-5	2	106	19
COC(=O)[C@H](Cc1ccccc1)N1CC=CS1(=O)=O	0	.	0	3	.	.
CC(C)(C)Cc1c(C2CCCCC2)nc2ccc(Cl)cn12	0	.	-1	9	.	.
Cc1ccc(CNc2ccc3c(c2)nc(C)n3C)cc1	-51	?	-62	9	98	57*
CC1(C)CCCC2(C)C(OCCO)=CC(=O)C=C12 (configuration not stated)	-5	.	2	3	.	.
COc1cc(CN2C(=O)C(NC(=O)c3ccco3)(C(F)(F)F)C3=C2CC(C)(C)CC3=O)cc(OC)c1 (configuration not stated)	0	-1	3	-14	99	3
CC(=O)CC[C@@H]1CC[C@]2(CCCN(S(=O)(=O)c3ccccc3)C2)O1	1	.	6	1	.	.
O=C(CN(c1cccc(C(F)(F)F)c1)S(=O)(=O)c1ccc(Cl)c([N+](=O)[O-])c1)NCc1ccc(F)cc1	8	1	11*	-2	95	-1
O=C(O)CCCn1cc(NC(=O)COc2ccc(F)cc2)cn1	1	0	-4	1	94	3
Cc1nnc(SCCC(=O)Nc2nc(-c3ccccc3)ns2)s1	-4	0	-4	-2	82	67*
C#CCNC(=O)C[C@@H]1C[C@@]2(C(=O)OC)CC(C)(C)CC=C2N(CCCCCCCC)C1=O	1	.	2	-8	.	.
Cn1c(=O)n(CCOc2ccccc2Cl)c2ccccc21	-1	3	-4	-11	96	59*
O=C(Nc1cccc(-n2cnnn2)c1)c1ccc(OC(F)(F)F)cc1	3	0	2	0	126	-2
Cc1cc(C)c(S(=O)(=O)Nc2ccccc2)c(C)c1	0	.	2	-17	.	.
Cc1[nH]n(-c2ccccc2)c(=O)c1N=Nc1ccc(Cl)cc1	6	-4	-5	2	106	51*
O=C(N/N=C/c1ccc(F)cc1)c1cccc(NC(=O)c2ccc(F)cc2)c1	-4	1	-14	-4	114	60*
COC(=O)Cc1nnn2c1[C@H](C)[C@@H](OC)c1ccc(C(F)(F)F)cc1-2	4	.	1	16	.	.
CCOC(=O)[C@@]12CCCC3=C1N(CCC3)C(=O)[C@H]2CC(=O)N1CCCC1	0	.	2	4	.	.
Cc1ccc(C(=O)Nc2ccc3cn[nH]c3c2)cc1S(=O)(=O)N1CCCCC1	9	3	6	-16	99	55*
Cc1cc(C(=O)NC(=S)Nc2ccccc2N2CCCC2)ccc1[N+](=O)[O-]	6	0	2	10	101	50*
CCCCOC(=O)/C(=C/c1cn(C)c2ccccc12)NC(=O)c1ccc(OC)cc1	0	0	-2	-17	102	81*
CCn1nc(NS(=O)(=O)c2ccc(NC(C)=O)cc2)c2cc3cccc(C)c3nc21	-13	51*	-25	-12	94	2
